# RORg inh = blocks mouse ROR gamma transcriptional activity; Drosophila S2 Gal4-RORgamma UAS-luciferase reporter, 20 h; Potency, µM (titrated, usually from 53.6 µM), for the others: top-dose activity change, negative = inhibition, actives largely listed as inhibitors; actives 5.4% (n = 310,000); AID 2551; further: potency means the concentration at half of the fitted maximal effect; nearly all actives have a fitted effect of over 60% in size
# Target sequence (P51450 whole entry, looked up, the tested form may be a part): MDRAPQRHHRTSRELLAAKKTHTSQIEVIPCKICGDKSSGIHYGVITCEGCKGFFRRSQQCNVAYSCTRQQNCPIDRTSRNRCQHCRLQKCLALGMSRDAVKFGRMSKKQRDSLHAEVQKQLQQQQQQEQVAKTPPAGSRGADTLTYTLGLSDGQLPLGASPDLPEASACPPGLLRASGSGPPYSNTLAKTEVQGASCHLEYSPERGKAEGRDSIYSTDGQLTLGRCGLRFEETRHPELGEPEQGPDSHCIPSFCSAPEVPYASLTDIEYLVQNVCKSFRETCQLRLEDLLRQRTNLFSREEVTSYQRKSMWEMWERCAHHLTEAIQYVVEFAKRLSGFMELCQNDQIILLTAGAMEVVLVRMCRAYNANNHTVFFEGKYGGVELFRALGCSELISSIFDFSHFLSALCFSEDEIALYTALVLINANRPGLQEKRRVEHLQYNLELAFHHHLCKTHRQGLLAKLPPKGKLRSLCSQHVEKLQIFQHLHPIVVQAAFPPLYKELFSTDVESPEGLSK
#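 Stable Schneider cell line, Gal4 DNA-binding domain fused to ROR gamma, UAS-luciferase. Cmpd 1 hr RT → CuSO4 700 uM final → 20 hr RT → luciferase reagent 10 min → luminescence.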
# TDP1 cell CPT = DT40-hTDP1 cell growth loss with CPT; chicken DT40 Tdp1-/-;hTDP1 cells + 20 nM CPT, ATP luminescence, 48 h; Potency, µM (doses to about 46.2 µM), inactives show top-dose activity change, negative = growth inhibition, actives largely listed as inhibitors; actives 12% (n = 420,000); further: potency means the concentration at half of the fitted maximal effect; nearly all actives have a fitted effect of over 55% in size
#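 Chicken DT40 Tdp1-/- cells complemented with human TDP1, 400 cells/well, exposed to compounds plus 20 nM camptothecin for at least 48 h at 37 C; viability read as ATP content by CellTiter-Glo luminescence.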
# ELG1 repair inh = ELG1-dependent DNA repair inhibition; Potency, µM (titrated, usually from 46.1 µM), for inactives: top-dose activity change, negative = inhibition, actives largely listed as inhibitors; actives 2.3% (n = 330,000); AID 504467; HEK293T ELG1-luciferase reporter, luminescence, 16 h; DNA damage induced by 5-fluorouridine; further: potency means the concentration at half of the fitted maximal effect; nearly all actives have a fitted effect of over 55% in size
#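 HEK293T cells expressing luciferase-tagged ELG1 (2,000/well) received 5-Fluorouridine plus compound or DMSO for 16 hr at 37 °C. Luciferase was read by ONE-Glo luminescence after 30 min at room temperature.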
# Gal4-VP16 FLuc = inhibits Gal4-VP16 luciferase reporter, ROR gamma counter-screen; actives 3.5% (n = 310,000); Drosophila S2 Gal4-VP16 UAS-luciferase, luminescence, 20 h; Potency, µM (top dose mostly 53.6 µM), inactives show at the top dose activity, negative = inhibition, most hits filed as inhibitors;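 further: Gal4-VP16 expression switched on by copper sulfate through the metallothionein promoter; potency means the concentration at half of the fitted maximal effect; nearly all actives have a fitted effect of over 50% in size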
# TDP1 cell noCPT = qHTS for Inhibitors of human tyrosyl-DNA phosphodiesterase 1 (TDP1): qHTS in cells in absence of CPT; DT40 Tdp1-/- hTDP1 cells, no CPT, ATP luminescence, 48 h; Potency, µM (top dose mostly 46.2 µM), without a hit: top-dose activity change, negative = growth inhibition, most hits filed as inhibitors; actives 15% (n = 420,000); AID 686978, 2013; further: potency means the concentration at half of the fitted maximal effect; nearly all actives have a fitted effect of over 55% in size
#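 DT40 Tdp1-/-;hTDP1 cells, no CPT (DMSO vehicle only), 400 cells/well; compounds pin-transferred; ≥48 hr, 37 °C; CellTiter-Glo 30 min RT dark, luminescence read.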
# IL-1B inflam inh = inhibitors of inflammasome signaling (IL-1 beta secretion) | activity change, % at 57.5 µM | AID 743279 | THP-1 LPS/ATP IL-1B secretion, AlphaLISA, 16 h; stronger effect = lower value | actives 4.7% (n = 360,000); in the data active means activity change below about -50%; inconclusive means mostly about -30% to -49%
#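 THP-1 cells pretreated 1 hr with compounds (up to 57.5 uM final), then stimulated with LPS (250 ng/mL final) plus ATP (1.25 mM final); secreted IL-1B measured by AlphaLISA after 16 hr, decreased signal indicating inhibition.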
# An asterisk follows results filed as active; u = inconclusive; x = no result shown; [ ] = remark or other dose. This is a sample that favours compounds with a hit; in the whole collection about 21% have one here. Unless noted, the call rests on the fitted dose curve; in most records, active means well fitted curve in the direction sought with a large enough effect; inconclusive means small, poorly fitted or top-dose-only effect, or another doubt; inactive means no such curve, though single readings can be large; an effect the other way counts as inactive or inconclusive. On the % scale 0 is the no-effect control and ±100 the full control effect.
SMILES,RORg inh,TDP1 cell CPT,ELG1 repair inh,Gal4-VP16 FLuc,TDP1 cell noCPT,IL-1B inflam inh
Cc1ccc(S(=O)Cc2nc(-c3ccc(C(=O)NC(C)c4ccccc4)cc3)oc2C)cc1 (stereo not drawn),x,u,x,x,15µM*,x
COc1ccc(S(=O)(=O)N2CCc3ccccc32)cc1C(=O)Nc1ccc(C(N)=O)cc1,x,23µM*,u,x,u,0
CN(c1ccc(F)cc1)S(=O)(=O)c1ccc(Cl)c(C(=O)Nc2ccncc2)c1,x,18µM*,12µM*,x,13µM*,33
CC(C)Cn1c(SC(C)C(=O)Nc2ccc3c(c2)OCCO3)nc2ccccc2c1=O (stereo not drawn),13µM*,29µM*,u,-20%,u,-14
COc1cc(OC)c(OC)cc1/C=N/Nc1ncnc2c1[nH]c1ccccc12,-3%,-21%,u,-11%,u,28
O=C(Nc1ccc(F)cc1)Nc1cc(OCC(F)(F)F)cc(OCC(F)(F)F)c1,u,2.6µM*,0%,6.3µM*,4.6µM*,-61*
CC1(C(=O)NS(=O)(=O)c2ccc(Cl)cc2)CCN1C(=O)CCC1CCCC1 (stereo not drawn),x,5%,x,x,25%,33
CC(=O)NCCNc1ncnc2ccc(-c3ccccc3C)cc12,3%,u,x,-9%,u,x
CCc1ccc(Nc2cc(C)nc3ncnn23)cc1,-16%[1.91 µM],6%,u,-2%,0%,-7
COc1cccc(C(=O)OCC(=O)Nc2ccc3c(c2)OCCO3)c1,x,-25%,7%,x,u,34
Cc1[nH][nH]c(=O)c1C(c1ccc(O)c([N+](=O)[O-])c1)c1c(C)[nH][nH]c1=O,-38%,-27%,16%,-5%,u,-20
CCc1nnc(NC(=O)CSc2nc(C)c3c(c2C#N)CCCC3)s1,u,18µM*,u,u,18µM*,0
CCN(C/C=C/C#CC(C)(C)C)Cc1cccc(OCc2cc(-c3ccsc3)cs2)c1,2%,x,x,6%,x,x
COC(=O)C1CCN(Cc2ccc3c(c2)CN(C(=O)c2sc(C)nc2C)CCO3)CC1,x,-8%[9.04 µM],x,x,-15%,x
CC(C)C[C@@H](CC(=O)N[C@@H](CCC(=O)O)CC(=O)O)NC(=O)[C@@H]1CCCC[C@H]1NC(=O)C[C@H](CCCN)NC(=O)C[C@H](Cc1ccccc1)NC(=O)[C@@H]1CCCC[C@H]1N,-23%,x,x,-2%,x,x
O=C(Nc1cccc(F)c1F)C1CCN(c2ncccn2)CC1,x,-19%,x,x,-23%,x
CCN(CC)S(=O)(=O)c1ccc(N2CCOCC2)c(NC(=O)c2ccc3c(c2)OCCO3)c1,x,16µM*,u,x,21µM*,-4
COc1cc(OC)cc(-c2cc3nc(C)c(CCC(=O)Nc4nc(C)cs4)c(C)n3n2)c1,u,18µM*,u,u,10µM*,-13
CCn1cc(C(=O)O)c(=O)c2cnc(N3CCN(C(=S)Nc4ccccc4Cl)CC3)nc21,-9%,-39%,12µM*,0%,u,0
O=C(C1CCCN1S(=O)(=O)c1ccc(Cl)c(Cl)c1)N1CCCCC1 (stereo not drawn),8%,18µM*,-12%,14%,16µM*,7
Cc1ccc(CN2CCC[C@]3(N[C@H](c4ccccc4)[C@@H]4C(=O)N(Cc5ccccc5)C(=O)[C@@H]43)C2=O)cc1,x,26µM*,x,x,16µM*,-16
O=C(Nc1ccc(N2CCOCC2)c(S(=O)(=O)Nc2ccc(Cl)cc2)c1)c1cnccn1,u,16µM*,u,-1%,18µM*,-17
Cc1cccc(C)c1NC(=O)C1(C)CN(S(C)(=O)=O)CC(=O)N1C1CC1 (stereo not drawn),x,16%,x,x,3%,40
COc1ccc2cc(C(C)CO)ccc2c1 (stereo not drawn),16%,x,x,7%,x,x
Cc1[nH]n(-c2ccccc2)c(=O)c1/C=N/N(c1ccccc1)c1ccccc1,5.6µM*,u,u,u,u,-10
SMILES,RORg inh,TDP1 cell CPT,ELG1 repair inh,Gal4-VP16 FLuc,TDP1 cell noCPT,IL-1B inflam inh
O=C1Cc2ccccc2C(c2ccc(Cl)cc2Cl)N1 (stereo not drawn),5%,-21%,0%,4%,-12%,52
O=C(NC(=S)N1CCN(c2ccccc2)CC1)c1c(F)cccc1F,0.71µM*,-22%,5%,1.4µM*,-27%,0
Cc1ccc2oc(=O)n(CCNC(=O)Nc3ccccc3Cl)c2c1,x,18µM*,x,x,u,x
O=C(c1ccc(F)cc1)N1CCN(c2ncccn2)CC1,3%,7%,4%,10%,-6%,11
CC(C)(C)Cc1c(-c2ccc(Cl)cc2)nc2c(Cl)cc(C(F)(F)F)cn12,x,u,x,x,u,5
COc1ccc(N2CCN(c3ccc(S(=O)(=O)N(C(C)C)C(C)C)cn3)CC2)cc1,u,4.6µM*,-8%,-1%,7.3µM*,6
CC(C)COc1ccc(CC(=O)NO)cc1,x,8.9µM*,x,x,u,x
COc1c(S(=O)(=O)N2CCN(C(=O)c3ccco3)CC2)ccc(Cl)c1Cl,x,-27%,-16%,x,-22%,-1
CC(C)(C)C(=O)NC(NC(=S)Nc1sc2c(c1C#N)CCCC2)C(Cl)(Cl)Cl (stereo not drawn),10µM*,26µM*,-4%,u,u,5
C=CCn1c(SCC(=O)O)nnc1-c1cccc(Cl)c1,34%,-19%,4%,4%,u,13
Cc1ccc(C)c(NC(=O)Cn2c(=O)n(CCC(C)C)c(=O)c3cccnc32)c1,x,-9%,x,x,-15%,x
Cc1ccc2[nH]c3c(NCc4ccco4)ncnc3c2c1,-27%,23µM*,u,u,18µM*,-21
Nc1oc2ccccc2c1C(=O)Cc1ccccc1O[C@@H]1O[C@H](CO)[C@@H](O)[C@H](O)[C@H]1O,x,21%,-3%,x,5%,-3
CN(C)c1ccc(-c2cc([C@H]3[C@@H]4C=CCC[C@@]4(C)C(=O)N3Cc3ccccc3)ccc2F)cc1,-1%,u,-1%,-2%,23µM*,-15
